Records with an inconclusive call do not appear. Values without a mark were called inactive. Calls of active or inactive are those of the source. Calls come from the whole dose curve; as a rule, active = well fitted activation curve with a large enough effect in the repeat runs; inconclusive = weak or mixed curves; inactive = flat fitted curve, though single readings scatter.
Test: A CellTox Green Cytotoxicity Assay to monitor cytotoxicity in HepG2 cells - 40 hour (AID 1224879); note: nearly all actives have a fitted effect of over 40% in size
Details: CellTox Green fluorescence; series mostly up to 76.8 µM; cytotoxicity increase: at the top concentration
Description: National Center for Advancing Translational Sciences [NCATS]
NIH Chemical Genomics Center [NCGC]
U.S. Environmental Protection Agency [EPA]
National Institutes of Environmental Health Sciences [NIEHS]
National Toxicology Program [NTP]
Cell-based models are critical for drug discovery. Determining the natural cytotoxic effects resulting from test compounds is an essential research activity. A CellTox Green Cytotoxicity Assay to monitor cytotoxicity in real time of continues cell culture during 40 hours of the compound treatment was used to screen Tox21 10K library compounds in HepG2 cells. CellTox Green Cytotoxicity Assay is a nonlytic, homogeneous, biofluorescent method to measure cytotoxicity in cell culture after experimental manipulation. The assay system uses a proprietary asymmetric cyanine dye that is excluded from viable cells but preferentially stains the dead cell's DNA. […] Viable cells produce no appreciable increases in fluorescence. Therefore, the fluorescence signal produced by the binding interaction with dead cell DNA is proportional to cytotoxicity.
The mixture of HepG2 cell suspension and reagents were dispensed at 600cells/6 ul/well in 1536-well tissue culture treated black solid bottom plates using a Multidrop dispenser. After the assay plates were incubated at a 37 C/5% CO2 incubator for 5 hours, 23 nL of compounds dissolved in DMSO, positive and negative controls was transferred to the assay plate by a pintool work station. The plates were incubated at 37 C for 40 hours. The fluorescence intensity were measured at 0h, 8h, 16h, 24h, 32h and 40h time points using ViewLux plate reader during compound treatment.
% is set by controls: 0 for no effect and ±100 for the full control effect; potency is the fitted concentration of half-maximal effect.

Compound | cytotoxicity increase | Potency
Cc1cnc[nH]1 | -5.79% | –
CSc1nc(N=[N+]=[N-])nc(NC(C)C)n1 | 20.8% | –
CC(=O)Nc1cc([As](=O)(O)O)ccc1O | -4.33% [at 35.3 µM] | –
COc1cc(OC)nc(NC(=O)NS(=O)(=O)c2ncccc2C(=O)N(C)C)n1 | -3.96% | –
CC1CCCCC1NC(=O)Nc1ccccc1 (stereo not given) | -12.7% | –
CCCCc1ccc(O)cc1 | – | 21.8 µM (active)
CCN(CC)CCOC(=O)C(C)(c1ccccc1)c1ccccc1 | 28.3% [at 35.3 µM] | –
c1coc(-c2nc3ccccc3[nH]2)c1 | 2.6% | –
N#CC(O)c1ccccc1 (stereo not given) | -1.05% | –
O=[N+]([O-])c1cccc2cccnc12 | -1.18% | –
CCCSC(=O)N(CCC)CCC | -12.6% | –
CC1=C(C(=O)O)N2C(=O)[C@@H](N)[C@H]2SC1 | -6.02% [at 15.8 µM] | –
CN(C)CCc1ccc(O)cc1 | -15.7% [at 35.3 µM] | –
COP(=S)(OC)Oc1ccc(S(N)(=O)=O)cc1 | -31.1% [at 35.3 µM] | –
OCCSCSCCO | -0.758% | –
COC(=O)C1=CCCN(C)C1 | -10.2% [at 35.3 µM] | –
CC1(C)CON(Cc2ccccc2Cl)C1=O | 0.326% | –
CCOC(=O)C1(c2ccccc2)CCN(CCc2ccc(N)cc2)CC1 | -0.852% [at 35.3 µM] | –
CCCCCCI | -11.7% | –
[O]=[Cd] | -0.758% | –

Compound | cytotoxicity increase | Potency
CCOP(=S)(OCC)SCSc1ccc(Cl)cc1 | -8.51% | –
c1ccc(N2CCNCC2)cc1 | -18% [at 35.3 µM] | –
CCOc1nc(C(Cl)(Cl)Cl)ns1 | 19.8% | –
CCS(=O)(=O)C(C)(C)S(=O)(=O)CC | -3.49% [at 35.3 µM] | –
O=C(O)C(Br)CBr (stereo not given) | -1.76% | –
O=NN1CCN(N=O)CC1 | 5.78% | –
C[N+](C)=CCl | -12.7% | –
NC(=S)C(N)=S | -1.16% | –
O=C(O)c1ccc2[nH]cc(CCCCN3CC=C(c4ccccc4)CC3)c2c1 | -15.6% [at 35.3 µM] | –
Clc1cccc(N2CCNCC2)c1 | 2.57% [at 35.3 µM] | –
Cc1cccc(C#N)c1 | -1.7% | –
CSc1ccc(C(=O)C(C)(C)N2CCOCC2)cc1 | 5.21% | –
ClC(Cl)(Cl)C(Cl)(Cl)Cl | 6.86% | –
Cc1cc(C)c(C(=O)P(=O)(C(=O)c2c(C)cc(C)cc2C)c2ccccc2)c(C)c1 | -4.78% | –
COc1cc2c(cc1OC)[C@@]13CCN4CC5=CCO[C@H]6CC(=O)N2[C@H]1[C@H]6[C@H]5C[C@H]43 | -8.02% | –
C[C@]12CC[C@H]3[C@@H](CCC4=CC(=O)CC[C@@]43C)[C@@H]1CC[C@@H]2C(=O)O | -13.8% [at 35.3 µM] | –
C[N+](=O)[O-] | 1.94% | –
CC(=O)[C@H]1CC[C@H]2[C@@H]3CC[C@H]4C[C@H](O)CC[C@]4(C)[C@H]3C(=O)C[C@]12C | 16.4% [at 35.3 µM] | –
COP(=S)(OC)Oc1c(Cl)cc(C)cc1Cl | -13.7% | –
CC(=O)CC(c1ccc(Cl)cc1)c1c(O)c2ccccc2oc1=O (stereo not given) | -6.31% | –

— PubChem BioAssay (Tox21)
